# From PubChem BioAssay AID1415 (NMMLSC, 2008)
# Hit rate of the full screen: of about 220,000 compounds, about 710 (0.32%) were called active. The sample holds actives, similar compounds and a random draw of the others, so the mix is not that of the screen. Values without a mark were called inactive. Cut-off read from the data, not from the text of the source: active = binding response below about 49% or above about 150%; inactive = in between.
# Molecular target: Guanine nucleotide-binding protein G(o) subunit alpha (Homo sapiens) (UniProt P09471)
# Sequence (P09471 whole entry, looked up): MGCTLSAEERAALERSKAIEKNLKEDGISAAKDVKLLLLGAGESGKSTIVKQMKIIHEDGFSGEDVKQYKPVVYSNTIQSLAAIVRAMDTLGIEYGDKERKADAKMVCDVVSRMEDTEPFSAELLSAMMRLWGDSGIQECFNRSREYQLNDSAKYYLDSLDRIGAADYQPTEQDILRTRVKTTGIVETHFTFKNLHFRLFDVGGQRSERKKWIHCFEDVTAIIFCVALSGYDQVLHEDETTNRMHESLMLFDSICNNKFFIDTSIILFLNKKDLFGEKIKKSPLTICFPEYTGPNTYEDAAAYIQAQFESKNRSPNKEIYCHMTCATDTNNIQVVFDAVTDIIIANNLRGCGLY
# Assay: RGS4-Galphao interaction inhibitors and enhancers – biochemical, multiplexed bead flow cytometry, primary screen (AID 1415);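 note: fluorescent Galphao activated with aluminum fluoride binding bead-coupled RGS4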
# Conditions: at 10 µM, actives lie on both sides
row,SMILES,binding response (% of control)
1,Cc1ccc(C(=O)Nc2nc(N)n(-c3ccccc3)n2)cc1,103%
2,COc1ccccc1CCNC(=O)c1cnccn1,97.6%
3,COc1ccccc1-n1cn[nH]c1=S,98.6%
4,Cc1ccc(Cn2ccc(NC(=O)c3cc(C(C)C)on3)n2)cc1,49% (active)
5,CCOc1cccc(OCCCOc2cccc3cccnc23)c1,93%
6,Cc1nnc(SCC(=O)N2c3ccccc3C(C)(c3ccc(Cl)cc3)CC2(C)C)s1 (configuration not stated),96.9%
7,CCCCC1=CC2=CC(=O)C(C)(OC(=O)CC)C(=O)C2=CN1CCCOC(C)C (configuration not stated),96%
8,COc1ccc(C2CC(c3ccccc3)Nc3ncnn32)cc1 (configuration not stated),99.7%
9,Cc1ccccc1CC1(CO)CCCN(C(=O)c2cc(-c3ccccc3)no2)C1 (configuration not stated),110%
10,Oc1ccc2ccccc2c1N=Nc1nccs1,99.9%
11,COc1ccc(CC(=O)n2nc(-c3cccnc3)nc2N)cc1,96.8%
12,C#CCOCCOCCOCCNc1nc(N2CCN(C(=O)[C@H](CCC(=O)O)n3cc(C(N)CO)nn3)CC2)nc(N2CCN(C(=O)[C@H](CCCCN)n3cc(C(N)CC(C)C)nn3)CC2)n1 (some centres not stated),104%
13,CCCC1C(c2ccccc2)C(C#N)(C#N)C2(C#N)CC1(N)NC2=O (configuration not stated),162% [activator] (active)
14,Cc1cc(=O)n2[nH]c(-c3sccc3-n3c(C)ccc3C)cc2n1,50.1% (active)
15,Cc1cccc(S(=O)(=O)CC(=O)Nc2nc(-c3ccccc3)cs2)c1,183% [activator] (active)
16,O=C(Cc1c[nH]c2ccccc12)OCCOC(=O)Cc1c[nH]c2ccccc12,97.3%
17,O=C(COC(=O)/C=C/c1ccc2c(c1)OCO2)NC1CCS(=O)(=O)C1 (configuration not stated),104%
18,C=CCN1CC(C)/C(=N\O)CC1C (configuration not stated),99.6%
19,Cc1nc(N)[nH]c(=O)c1Oc1cccc(C(F)(F)F)c1,99.6%

row,SMILES,binding response (% of control)
1,CCOc1ccc(NC(=O)CSc2ncnc3c2sc2ccccc23)cc1,103%
2,O=C(c1ccc(=O)oc1)N1CCC(C(O)(c2ccccc2)c2ccccc2)CC1,100%
3,Cc1cc(C)n(CC(O)CN(c2ccccc2)S(=O)(=O)c2ccc3ccccc3c2)n1 (configuration not stated),13.8% (active)
4,CCOC(=O)N1CCN(C(=O)COc2ccc(Cl)cc2C)CC1,102%
5,CN(C)c1ccc(/C=N/NC(=O)c2ccc(Cn3cc(Br)cn3)o2)cc1,98.7%
6,O=C(CN1CCN(c2ccc(Cl)cc2)CC1)N1CCCC1,104%
7,N#Cc1nc(Cc2ccccc2)oc1NCCc1ccccc1,103%
8,CCN(CC)CCN1C(=O)C(=O)/C(=C(/O)c2ccc(OC)c(OC)c2)C1c1ccccn1 (configuration not stated),99.2%
9,CC(=O)c1ccc(S(=O)(=O)N2CCN(C(=O)/C=C/c3ccc4ccccc4n3)CC2)cc1,84%
10,Cc1ccc(NC(=S)N2CCN(c3ncccn3)CC2)cc1C,104%
11,NC(=O)[C@H]1CC2(CC(c3cccc(NC(=O)[C@H]4CCC(=O)N4)c3)=NO2)CN1C(=O)c1ccccc1C(=O)c1ccccc1 (some centres not stated),101%
12,COC(=O)CCCC1=CC2=C(c3ccccc3)C(=O)C(C)(OC(=O)C3CCCC3)C(=O)C2=CN1c1ccc(OC)cc1 (configuration not stated),97%
13,COc1c(O)cc2oc(-c3ccc(O)c(O)c3)cc(=O)c2c1O,90.8%
14,COc1cccc(C(=O)NNC(=O)c2ccccc2Br)c1,103%
15,CC(NC(=O)C1CCC(CNc2c(N3CCOCC3)c(=O)c2=O)CC1)c1ccccc1 (configuration not stated),99.8%
16,C=CCC1(CC=C)CCCN1C(=O)CC1C(=O)NCCN1Cc1ccccc1OC (configuration not stated),102%
17,OCCC1CN(Cc2cccc(OC3CCCC3)c2)CCN1Cc1ccsc1 (configuration not stated),100%
18,COc1cc(C(CCN2CCN(c3ccccc3)CC2)c2c(OC)cc(OC)c3ccc(=O)oc23)cc(OC)c1OC (configuration not stated),101%
19,CCOc1ccccc1Oc1cn[nH]c1-c1ccc(OC)cc1O,99%

row,SMILES,binding response (% of control)
1,O=C(CNCc1cccs1)Nc1cc(S(=O)(=O)N2CCCC2)ccc1Cl,103%
2,Nc1ccc(C(=O)OCC(=O)NC2CCS(=O)(=O)C2)cc1[N+](=O)[O-] (configuration not stated),-18.4% (active)
3,Fc1ccccc1/C=N/n1c(-c2cccnc2)n[nH]c1=S,102%
4,CCN(CC)S(=O)(=O)c1ccc(NC(=O)c2cccnc2Cl)c(NC(=O)c2cccnc2Cl)c1,101%
5,COc1ccc(/C=C/C(=O)Nc2ccc(C34CC5CC(CC(O)(C5)C3)C4)cc2)cc1OC,102%
6,C=CCn1c(=NC(=O)c2cccs2)sc2cc(NC(C)=O)ccc21,154% [activator] (active)
7,N#Cc1nc(COc2ccc(-c3ccccc3)cc2)oc1NCc1cccnc1,153% [activator] (active)
8,Cc1ccc(NC(=O)NCC(c2cccnc2)N2CCOCC2)cc1 (configuration not stated),105%
9,CC(C)=CCC/C(C)=C/C(=O)O,92.6%
10,CC(C)=CCc1c(O)c(CC=C(C)C)c2occ(-c3ccc(O)cc3)c(=O)c2c1O,96.8%
11,Clc1ccc(C2CC(c3cccs3)n3ncnc3N2)cc1Cl (configuration not stated),97.8%
12,Cc1ccccc1C1=NC(C(F)(F)F)(C(F)(F)F)c2c(n(-c3ccc(F)cc3)c(=O)[nH]c2=O)N1,104%
13,O=C(Nc1ccn(Cc2ccccc2)n1)c1cccc(F)c1,97.8%
14,FC(F)Oc1ccccc1C1CC(c2ccc(Br)s2)Nc2ncnn21 (configuration not stated),187% [activator] (active)
15,O=C(NCc1ccc(F)cc1)C1CCC(CNc2c(N3CCOCC3)c(=O)c2=O)CC1 (configuration not stated),11.6% (active)
16,CC(OC(=O)c1ccc2ccccc2n1)C(=O)c1ccccc1 (configuration not stated),103%
17,CN(c1ccccc1)c1ccc(/C=c2\s/c(=C(/C#N)C(=O)C(C)(C)C)n(Cc3ccco3)c2=O)cc1,566% [activator] (active)
18,COC(=O)c1c(C(=O)OC)c(-c2cccc(C)c2)n2c1CS(=O)C2 (configuration not stated),91.5%
19,CC(C)C(NS(=O)(=O)c1cccs1)C(=O)Nc1nc(C(C)(C)C)cs1 (configuration not stated),99%
